About 83,000 compounds went through this panel and 20% of them were active in at least one assay; those are over-represented in the sample as a whole.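 In brief: 96-well plates, 48 h treatment, single concentration, percent growth endpoint.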 A number with no mark means an inactive call. Active and inactive are the calls of the source. How the source made its calls: active means growth percent below 10; inactive means the rest.

The subject of the assay is HL-60(TB) leukemia. Nature of the assay: NCI-60 one-dose screen, 48 h (100 = growth as untreated, 0 = no growth, -100 = all killed). To be noted: 10 µM unless noted.
For the compound `O=C(NC(=S)N1CCN(c2ncnc3c2cnn3-c2ccccc2)CC1)c1ccc(Br)cc1`, the growth is 90.8%.
`Nc1cccnc1/C=N/NC(=S)NCCNC(=O)c1ccc(-n2nc(-c3ccccc3O)nc2-c2ccccc2O)cc1`: the growth was -8.62% (active).
The same measure for `COc1ccc(N2N=C(c3ccc4c(c3)OCO4)CC2c2cccc(NC(=O)CCNS(=O)(=O)c3ccc(Cl)cc3)c2)cc1` (centres undefined): 34.4%; for `C=CCSc1nnc(-c2ccc(-c3nc4ccc(Cl)cc4[nH]3)cc2)o1`: 29.8%; for `CC1=C(C(=O)Nc2ccccc2)C(c2cccc(Cl)c2Cl)n2c(nc3ccccc32)N1` (centres undefined): 9.78% (active).
The same measure for `O=C1NC(=NC23CC4CC(CC(C4)C2)C3)N/C1=C\c1ccc2ncccc2c1`: -11.2% (active); for `O=C(Nc1ccc(F)cc1)Nc1nc2ccc([N+](=O)[O-])cc2s1`: -11.5% (active).
The same measure for `CN(C)CCCNC(=O)c1cc(NC(=O)c2cc(NC(=O)c3ccc(/C=C/c4ccccc4)cc3)cn2C)cn1C`: -37.7% (active); for `O=C(c1ccc(Cl)cc1)C1[C@H](c2ccc(Br)cc2)[C@@H](c2ccccc2)NC12C(=O)Nc1ccc(Cl)cc12` (some centres undefined): -45.2% (active); for `COc1cc2oc(-c3cccc(C(=O)Nc4ccc(Cl)cc4)c3)cc(=O)c2c(OCCNC(=O)[C@H](CO)NC(=O)OC(C)(C)C)c1OC`: -32.5% (active).
With `COc1cc(CNC(=O)C[C@H](C)CCC=C(C)C)ccc1OCc1cn(-c2cccc(C(F)(F)F)c2)nn1`, the growth was 96.3%.
As to `COc1ccc2[nH]cc(-c3nc(N)nnc3-c3cn(C)c4ncccc34)c2c1`, the growth is 15.1%.
With `Nc1cc(-c2c[nH]c3ccc(Cl)cc23)nc2cc(-c3c[nH]c4ccccc34)nn12` the figure was -18.2% (active).
With `COc1cccc(-c2c(C#N)c(-c3ccc(Cl)cc3)nc3n[nH]c(-c4ccc(Cl)cc4)c23)c1` the figure was 7.69% (active).
With `Cc1cccc(NCC(=O)N2CCN(c3ncnc4c3cnn4-c3ccccc3)CC2)c1` the figure was 60.2%; with `COc1ccc(N=Nc2c(N)nn3c(-c4ccc([N+](=O)[O-])cc4)ccnc23)cc1`, 85.7%; with `COC[C@@H](CC(C)C)N=C1N/C(=C\c2ccc3ncsc3c2)C(=O)N1C`, -1.54% (active).
Consider `CC(C)(C)c1ccc(NCc2cn(-c3ccc(C(=O)O)cc3)nc2-c2ccc(C#N)cc2)cc1`, for which the growth is 3.14% (active).
The same measure for `O=C(NO)c1ccc(Cn2ccc3c(Nc4ccccc4)ncnc32)cc1`: 0.922% (active); for `COc1ccc(C(=O)Nc2ccc(-c3ccc4c(c3)NC(=O)/C4=C\c3ccc[nH]3)cc2)cc1`: 89.6%; for `N#Cc1c(NC(=O)c2ccc(C(F)(F)F)c(Cl)c2)sc2c1CCC(=O)C2`: -14.4% (active).
With `O=C1Nc2cc(-c3ccc(NC(=O)c4cccc([N+](=O)[O-])c4)cc3)ccc2/C1=C/c1ccc[nH]1` the figure was 106%.
With `COc1cc(C2CC(c3cc(OC)c(OC)c(OC)c3)=Nc3c(N)nc(N)nc3N2)ccc1Oc1nc(Nc2ccc(F)cc2)nc(N(C)C)n1` (centres undefined), the growth was 8.45% (active).
The same measure for `Cc1cccc(-c2nc(Nc3ccc(C)c(S(N)(=O)=O)c3)c3ccccc3n2)c1`: 26%; for `Cc1nc(Nc2nc(C)c3ccc(OCCN4CCOCC4)cc3n2)[nH]c(=O)c1C`: 2.88% (active); for `O=C(CN1C(=O)/C(=C/c2ccccc2Cl)SC1=S)N1CCOCC1`: 90.2%.
The same measure for `NS(=O)(=O)c1ccc(N=Nc2c(O)n(CC(=O)Nc3ccccc3Cl)c3ccccc23)cc1`: 45.8%; for `COc1ccc(C(=O)/C=C/c2ccc(OCc3ccccc3)c(OC)c2)cc1OC`: 5.55% (active).
The same measure for `COc1ccc2[nH]c(O)c(N=NC(=O)COc3ccc(NC(=O)Nc4ccccc4)cc3)c2c1`: 96%.
Take `C#CCNC(=O)CCC(=O)OC[C@]12CC[C@@H](C(=C)C)[C@@H]1C1CC[C@@H]3[C@@]4(C)CCCNC(C)(C)[C@@H]4CC[C@@]3(C)[C@]1(C)CC2` (some centres undefined): the growth was -39% (active).
`C=C1CC[C@@H]2[C@]3(C)COC(c4ccco4)O[C@@H]3CC[C@@]2(C)[C@@H]1C/C=C1/C(=O)OCC1OC(C)=O` (some centres undefined): the growth was -5.13% (active).
The same measure for `O=C(CSc1nnc(-c2ccc(-c3nc4ccccc4[nH]3)cc2)o1)Nc1ccc(Cl)cc1`: 37.6%.
The same measure for `COc1ccccc1/C=C/c1cccc(NC(=S)NCCCCN(C)C)c1`: -41.7% (active); for `O=c1[nH]c2ccccc2cc1COc1ccc(Nc2nccc(-c3ccc(Cl)cc3)n2)cc1`: 95%.
The same measure for `S=C(Nc1ccccc1)Nc1ccc(OCc2nc3ccccc3[nH]2)cc1`: 20.2%; for `COc1ccc(-c2ccc(SCC(=O)Nc3ccc(S(N)(=O)=O)cc3Br)nn2)cc1`: 94.9%; for `O=C(CSc1nc2ccccc2c(=O)[nH]1)NNC(=O)c1ccccc1Cl`: 105%.
`CN1CCN(c2ccc(C(=O)/C=C/c3ccc(OC(F)F)cc3)cc2)CC1`: the growth was -26.7% (active).
The same measure for `COc1ccc(-c2nc(SC(C)C)nc(NCCc3c[nH]c4ccccc34)c2C#N)cc1`: 31.6%.

Source of the values: PubChem BioAssay (NCI).
